Experimental findings from paper PMC9838217, “Structure of SALL4 zinc finger domain reveals link between AT-rich DNA binding and Okihiro syndrome” are described below.

Substitutions are numbered along the chain they refer to.

Assay in all cases: HT-SELEX; high values mean tight binding
Details in all cases: protein: recombinant; vector His6-GST; dsDNA, one strand shown

The target of assay [1] is T1, SALL4 ZFC4 WT (HT-SELEX) (Mus musculus, UniProt Q8BX22 870-940).
T1 sequence: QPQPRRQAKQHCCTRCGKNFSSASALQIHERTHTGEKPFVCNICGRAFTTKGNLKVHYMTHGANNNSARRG
In short, it runs like this: (§1)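 Recombinant mouse SALL4 zinc finger cluster 4 (residues 870–940, 1 µg), purified, was mixed with library DNA (1.5 µg in the first cycle, 200 ng thereafter) in 100 µl of buffer containing 10 mM Tris–HCl pH 7.5, 50 mM NaCl, poly(dI-dC) and DTT, and left for 10 min at room temperature. Complexes were captured on Ni2+ beads, washed, amplified by PCR and reselected for up to 6 cycles in triplicate, after which MiSeq sequencing and a 6-mer scan followed. Binding signal is the read fraction of each canonical k-mer, given as fold change relative to the starting random library.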

The target in assay [2] is T2, SALL4 ZFC4 R900W (HT-SELEX) (Mus musculus, UniProt Q8BX22 870-940, R900W).
T2 sequence: T1 sequence with R31W
In short, it runs like this:
as §1

Assay [3] has as its target T3, SALL4 ZFC4 G921D (HT-SELEX) (Mus musculus, UniProt Q8BX22 870-940, G921D).
T3 sequence: T1 sequence with G52D
A digest of the protocol:
as §1

For GGAGGA, the binding signal in assay [1] worked out at 0.577 ± 0.0578 fold-change vs cycle 0; in assay [2], 0.669 ± 0.0435 fold-change vs cycle 0; in assay [3], 0.733 ± 0.0247 fold-change vs cycle 0.
As for ACGTCT, the binding signal stood at 0.744 ± 0.0352 fold-change vs cycle 0 in assay [1], 0.85 ± 0.0392 fold-change vs cycle 0 in assay [2] and 0.941 ± 0.0281 fold-change vs cycle 0 in assay [3].
On to CGAACC, for which the binding signal in assay [1] came to 0.34 ± 0.0157 fold-change vs cycle 0; in assay [2], 0.416 ± 0.00929 fold-change vs cycle 0; in assay [3] it was 0.549 ± 0.0764 fold-change vs cycle 0.
GACCTA: the binding signal in assay [1] was 0.743 ± 0.0147 fold-change vs cycle 0; in assay [2] it was 0.857 ± 0.0141 fold-change vs cycle 0; in assay [3], 0.926 ± 0.0368 fold-change vs cycle 0.
The like results for AGTTGC were, in that order, 0.578 ± 0.0388 fold-change vs cycle 0, 0.664 ± 0.014 fold-change vs cycle 0 and 0.77 ± 0.0363 fold-change vs cycle 0.
For CGTTCA, in that order: 0.712 ± 0.0321 fold-change vs cycle 0, 0.811 ± 0.0256 fold-change vs cycle 0 and 0.871 ± 0.0211 fold-change vs cycle 0.
Take AGACCT: the values for the binding signal in assay [1], in assay [2] and in assay [3] were 0.753 ± 0.0476 fold-change vs cycle 0, 0.917 ± 0.0202 fold-change vs cycle 0 and 0.963 ± 0.0152 fold-change vs cycle 0, respectively.
On to ACCTGA, for which the values for the binding signal in assay [1], in assay [2] and in assay [3] were 0.842 ± 0.0331 fold-change vs cycle 0, 1 ± 0.047 fold-change vs cycle 0 and 1.02 ± 0.0552 fold-change vs cycle 0, respectively.
The like results for ACTACA were, in that order, 1.29 ± 0.0616 fold-change vs cycle 0, 1.42 ± 0.0632 fold-change vs cycle 0 and 1.34 ± 0.0704 fold-change vs cycle 0.
Take CAACCG: the values for the binding signal in assay [1], in assay [2] and in assay [3] were 0.334 ± 0.0164 fold-change vs cycle 0, 0.389 ± 0.015 fold-change vs cycle 0 and 0.509 ± 0.0746 fold-change vs cycle 0, respectively.
For AAATGC, in that order: 0.879 ± 0.0146 fold-change vs cycle 0, 0.918 ± 0.025 fold-change vs cycle 0 and 0.969 ± 0.0401 fold-change vs cycle 0.
The like results for CTCTGC were, in that order, 0.35 ± 0.0408 fold-change vs cycle 0, 0.396 ± 0.021 fold-change vs cycle 0 and 0.522 ± 0.0742 fold-change vs cycle 0.
ATTTAG: the binding signal came out at 1.79 ± 0.0993 fold-change vs cycle 0 in assay [1], 1.83 ± 0.0928 fold-change vs cycle 0 in assay [2] and 1.64 ± 0.15 fold-change vs cycle 0 in assay [3].
As for AGCGAG, the results for the binding signal in assay [1], in assay [2] and in assay [3] were 0.337 ± 0.0112 fold-change vs cycle 0, 0.393 ± 0.0228 fold-change vs cycle 0 and 0.519 ± 0.0797 fold-change vs cycle 0, respectively.
For CAAAAA, in that order: 1.52 ± 0.0617 fold-change vs cycle 0, 1.38 ± 0.0576 fold-change vs cycle 0 and 1.35 ± 0.0641 fold-change vs cycle 0.
Take AACTGC: the results for the binding signal in assay [1], in assay [2] and in assay [3] were 0.6 ± 0.0299 fold-change vs cycle 0, 0.647 ± 0.0277 fold-change vs cycle 0 and 0.741 ± 0.0348 fold-change vs cycle 0, respectively.
Take ACTGCA: the binding signal was 0.647 ± 0.0528 fold-change vs cycle 0 in assay [1], 0.7299 ± 0.00625 fold-change vs cycle 0 in assay [2] and 0.797 ± 0.0181 fold-change vs cycle 0 in assay [3].
The like results for AACAGA were, in that order, 1.28 ± 0.057 fold-change vs cycle 0, 1.41 ± 0.0434 fold-change vs cycle 0 and 1.35 ± 0.0868 fold-change vs cycle 0.
As for CATCTA, the results for the binding signal in assay [1], in assay [2] and in assay [3] were 1.33 ± 0.0229 fold-change vs cycle 0, 1.41 ± 0.0368 fold-change vs cycle 0 and 1.38 ± 0.068 fold-change vs cycle 0, respectively.
For GTACGA, in that order: 0.706 ± 0.0277 fold-change vs cycle 0, 0.794 ± 0.0311 fold-change vs cycle 0 and 0.843 ± 0.0399 fold-change vs cycle 0.
For the sequence CCATGA, the figures for the binding signal in assay [1], in assay [2] and in assay [3] were 0.874 ± 0.0255 fold-change vs cycle 0, 0.938 ± 0.011 fold-change vs cycle 0 and 1.01 ± 0.0502 fold-change vs cycle 0, respectively.
For ATGTAA, in that order: 2.3 ± 0.158 fold-change vs cycle 0, 2.09 ± 0.134 fold-change vs cycle 0 and 1.83 ± 0.187 fold-change vs cycle 0.
Consider CATTCA, for which the binding signal in assay [1] stood at 1.32 ± 0.0575 fold-change vs cycle 0; in assay [2] it was 1.48 ± 0.0487 fold-change vs cycle 0; in assay [3], 1.41 ± 0.0654 fold-change vs cycle 0.
